Compound activity deposited in PubChem BioAssay by National Center for Advancing Translational Sciences (NCATS).
Most compounds without a hit are left out; they make up all but 3.3% or so of the library.
HCV inh: qHTS Assay for Inhibitors of Hepatitis C Virus (HCV) | 3.4% of 340,000 active | Huh7.5.1 HCVcc-Cre infection, luciferase reporter, 44 h | Potency, µM (titrated, usually from 41.8 µM), inactives show at the highest dose activity change, negative = inhibition, usual class: inhibitors; active means well fitted inhibition curve with a large enough effect; inconclusive means small, poorly fitted or top-dose-only effect, or another doubt; inactive means no such curve, though single readings can be large or run the other way
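Reporter virus HCVcc-Cre (~0.5 moi) infects cells exposed to compound; seeding density 1,000 cells/well with 4 h settling beforehand. Luminescence, 15 sec read, taken 44 h post-infection following a 15 min RT substrate incubation.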
Vaccinia Venus: qHTS for Stage-Specific Inhibitors of Vaccinia Orthopoxvirus: Venus Reporter Primary qHTS | Potency, µM (series often up to 36.5 µM), for the others: top-dose activity change, negative = inhibition, usual class: inhibitors | 0.46% of 330,000 active | Vaccinia virus Venus reporter expression, fluorescence; calls by dose curve; tested in A549 cells; further: nearly all actives have a fitted effect of over 30% in size
Vaccinia mCherry: qHTS for Stage-Specific Inhibitors of Vaccinia Orthopoxvirus: mCherry Reporter Primary qHTS | Vaccinia virus mCherry reporter infection, fluorescence | Potency, µM (doses to about 36.5 µM), for the others: top-dose activity change, negative = inhibition, most hits filed as inhibitors | 0.63% of 310,000 active | AID 720579, 2013; calls by dose curve; tested in A549 cells; further: nearly all actives have a fitted effect of over 35% in size
An asterisk follows results filed as active; i = inactive; ? = inconclusive; · = no result shown; [ ] = another dose, or the depositor's remark. On the % scale 0 is the no-effect control and ±100 the full control effect; potency means the concentration at half of the fitted maximal effect.

SMILES	HCV inh	Vaccinia Venus	Vaccinia mCherry
O=C(CSc1nnc(-c2c[nH]c3ccccc23)o1)N1c2ccccc2CCc2ccccc21	7.9µM*	?	?
Nn1cnnc1N/N=C/c1cc(Br)cc(Br)c1O	?	?	8.9µM*
Cc1cc(Nc2ccc(F)cc2)n2c(nc3ccccc32)c1C#N	·	1%	4%
C[C@@]12C(=O)Nc3cc(Cl)ccc3C(=O)N1[C@H]1c3cc(Br)ccc3OC[C@@H]1[C@@H]2c1ccccc1	10µM*	-23%	-4%
C=CCn1c(SCC#N)nc2ccc(Cl)cc2c1=O	·	-18%	17%
CCN(CC(=O)NCc1ccc(F)cc1)CC(=O)NC1CCCC1	0.89µM*	-16%	5%
COc1cc(OC)c(OC)cc1/C=N/NC(=O)c1ccc2nc[nH]c2c1	-14%	2%	-11%
Cc1ccc(OCCCn2c(CO)nc3ccccc32)cc1	2%	-22%	·
O=C(Nc1nc(-c2ccccc2)cs1)C1CCCN(S(=O)(=O)c2cccc([N+](=O)[O-])c2)C1 (stereo not drawn)	-29%	·	·
O=C(NCc1nnc2n1CCN(Cc1ccnc3ccccc13)CC2)c1cccc(F)c1	·	-14%	-13%
CCOc1ccc(N2C(N)=NC(N)=NC2(C)C)cc1	3%	?	0%
Cn1c(=O)cc(OCC(=O)N2CCN(c3ccc(F)cc3)CC2)c2ccccc21	·	8%	-3%
COc1cc(CN(C(=O)COc2ccc(C)c(C)c2)c2ccccn2)cc(OC)c1OC	·	-24%	-20%
O=C1c2cccc3c(N4CCCCC4)ccc(c23)C(=O)N1c1ccccn1	8%	3%	·
CCC(C(=O)NCc1cccc(C)c1)n1nc(C)c2c(C)n(-c3ccccc3)nc2c1=O (stereo not drawn)	13µM*	·	·
O=C(Cc1nc2ccccc2[nH]1)c1ccc(Cl)cc1	?	-12%	-9%
CCC(O)(c1ccc(OC)cc1)C(CN1CCOCC1)c1ccccc1 (stereo not drawn)	10%	·	·
CCOc1ccc(CCNC(=O)c2ccc(Cl)c(S(=O)(=O)N3CCOCC3)c2)cc1OCC	?	-12%	i
O=[N+]([O-])c1ccc(O)c(/C=N/Nc2ccc(Cl)nn2)c1	4µM*	?	1.1µM*
CN(Cc1ccc(F)cc1)C(=O)c1cccc(S(=O)(=O)N2CCN(c3ccccc3)CC2)c1	13µM*	-26%	-26%
COC(=O)[C@H](C(C)C)N(Cc1ccccc1)S(=O)(=O)CCN1CCN(c2ccccc2)CC1	?	?	-25%
COc1cccc(OCC(=O)Nc2ccc(OC)c(OC)c2)c1	0.63µM*	-15%	-10%
CCC(C(=O)NC1CCCCC1)N(Cc1cccs1)C(=O)CCC(=O)Nc1cc(C)on1 (stereo not drawn)	11µM*	-4%	4%
COc1ccc(CNC(=O)CN2CCC(C(=O)c3ccc(OC)cc3)CC2)cc1	13µM*	·	·
Cc1ccc(-c2cc(-c3ccccc3)c3c(N)c(S(C)(=O)=O)sc3n2)cc1	-7%	?	?
SMILES	HCV inh	Vaccinia Venus	Vaccinia mCherry
CCOC(=O)N1CCN(Cc2ccccc2Cl)CC1	20%	-8%	-17%
Cc1cc(O)cc(O)c1C(=O)Cc1ccccc1	9%	-22%	-27%
O=C(/C=C/c1ccc(F)cc1)Nc1cccc(S(=O)(=O)N2CCOCC2)c1	10µM*	-29%	-18%
CCOC(=O)Cn1nc(C)c(NC(=O)COc2ccc(C)c(C)c2)c1C	0%	0%	-6%
c1cncc(-c2nc(NCCN3CCOCC3)c3ccccc3n2)c1	·	19%	16%
O=C(c1ccco1)N1CCN(c2nc(C(F)(F)F)nc3c2nnn3Cc2ccccc2)CC1	4µM*	·	·
Cc1ncc2c(c1CNC(=O)c1ccc3c(c1)OCO3)CCN(C(=O)/C=C/c1ccc(Cl)cc1)C2	·	15%	-3%
COC(=O)c1ccc(Cn2c(SCc3ccc(F)cc3)nc3ccncc32)cc1	·	-10%	5%
Cc1cc(Nc2ccccc2)nc(N2CCOCC2)n1	10µM*	?	·
Cc1ccc(-c2nc3cccc(C)n3c2Nc2ccc(F)cc2)o1	·	-11%	-18%
O=C(COC(=O)c1c2c(nc3ccccc13)/C(=C\c1ccco1)CC2)NC1CCCC1	?	-23%	-23%
O=C(OCC(=O)N1CCN(c2ccccc2)CC1)c1ccc(O)cc1O	14%	-5%	-12%
Cc1cnn(-c2nc(-c3cccs3)cc(C(F)(F)F)n2)c1	10µM*	·	·
Cc1ccc(-n2nc3c(N4CCC(C(=O)NCc5ccccc5C)CC4)nnc(C)c3c2C)cc1	6.3µM*	·	·
COC(=O)c1c(NC(=O)C2CCCO2)sc2c1CCC2 (stereo not drawn)	5.6µM*	?	·
Cc1ccccc1C(=O)N(Cc1nc(-c2ccc(Cl)cc2)no1)C(C)C	·	-7%	-2%
Cc1cc(C)c(NC(=O)C2CCCO2)c(C)c1NC(=O)C1CCCO1 (stereo not drawn)	12%	-16%	11%
Cc1cccc2nc(CNC(=O)CN3Cc4ccccc4OC(c4ccccc4F)C3)cn12 (stereo not drawn)	·	4%	-3%
COc1ccc(CN2CCCC(n3cc(C(=O)NC4CCCC4)nn3)C2)c(O)c1 (stereo not drawn)	·	-18%	i
O=C(O)c1ccc(NC(=O)c2ccc(Cl)c(S(=O)(=O)N3CCCCCC3)c2)cc1	·	-2%	-7%
O=S(=O)(c1nccs1)N1CCN(c2nc(-c3cccs3)nc3ccccc23)CC1	·	-6%	i
Cc1oc(-c2ccc(Cl)cc2)nc1CN1CCCC(C(=O)NCCc2ccc(Cl)cc2)C1 (stereo not drawn)	·	-19%	-29%
Cc1cc(C)n(-c2nc(NC(C)(C)C)nc(NC(C)(C)C)n2)n1	?	4%	·
COc1ccc(NC(=O)CN(Cc2ccccc2)Cc2ccccc2)cc1S(N)(=O)=O	21%	-15%	-3%
Cc1cc(F)ccc1NC(=O)Cn1cc(S(=O)(=O)NC(C)C)c(S(=O)(=O)NC(C)C)c1	·	-4%	i
SMILES	HCV inh	Vaccinia Venus	Vaccinia mCherry
Cc1ccn2c(NCc3ccco3)c(-c3ccccc3)nc2c1	·	-8%	-13%
COc1cc(=O)n2c(c1C(=O)NCc1nonc1C)CCN(Cc1c[nH]c3ccccc13)CC2	·	-9%	-7%
O=C(Cn1cc(C(F)(F)F)ccc1=O)OCC(=O)c1ccc[nH]1	27%	-7%	-8%
COc1ccccc1N(C)S(=O)(=O)c1ccc(C(=O)Nc2cccc(S(=O)(=O)N3CCOCC3)c2)cc1	10µM*	·	·
Cc1ccc(S(=O)(=O)N(C)C[C@@H]2Oc3ccc(NS(=O)(=O)c4ccccc4)cc3CC(=O)N([C@@H](C)CO)C[C@H]2C)cc1	0.56µM*	-8%	-11%
COc1cc(/C=C2/NC(=O)N(Cc3ccccc3F)C2=O)cc(OC)c1O	-17%	-1%	5µM*
Cc1cc(-c2ccccc2)nc(-c2ccccc2)c1C	?	-15%	-11%
O=C(Nc1cccc(C(F)(F)F)c1)Nc1nnc([C@H]2C[C@H](O)[C@@H](CO)O2)s1	·	11%	30%
Clc1ccc2nc[nH]c2c1	·	-7%	i
OC[C@H]1OC([S-])[C@H](O)[C@@H](O)[C@@H]1O.[Au+] (stereo partly drawn)	·	-1%	-15%
CCC1(C)N=C(N)Nc2nc3cc(C)c(C)cc3n21 (stereo not drawn)	-15%	-15%	i
O=C(NCc1ccco1)c1ccc2nc([C@@H]3O[C@H](CO)[C@H](O)[C@H](O)[C@H]3O)[nH]c2c1	·	-6%	10%
COc1ccccc1NC(=O)CC(=O)Nc1ccccc1OC	-10%	-18%	-9%
CCCCn1c(=N)n(CCOc2ccc(C)cc2)c2ccccc21	8%	?	14µM*
